ABHD5 PLIN5 PPI – blocks binding of human ABHD5 to perilipin-5 | Split G. princeps luciferase complementation, luminescence, 4 h | inhibition, % at 4 µM | Q00G26+Q8WTS1 | hit rate 0.78% among 360,000;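 active means inhibition above the mean inhibition across every tested compound plus 3 SD, cut at about 22% in these data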
Target sequence (Q00G26 whole entry, looked up): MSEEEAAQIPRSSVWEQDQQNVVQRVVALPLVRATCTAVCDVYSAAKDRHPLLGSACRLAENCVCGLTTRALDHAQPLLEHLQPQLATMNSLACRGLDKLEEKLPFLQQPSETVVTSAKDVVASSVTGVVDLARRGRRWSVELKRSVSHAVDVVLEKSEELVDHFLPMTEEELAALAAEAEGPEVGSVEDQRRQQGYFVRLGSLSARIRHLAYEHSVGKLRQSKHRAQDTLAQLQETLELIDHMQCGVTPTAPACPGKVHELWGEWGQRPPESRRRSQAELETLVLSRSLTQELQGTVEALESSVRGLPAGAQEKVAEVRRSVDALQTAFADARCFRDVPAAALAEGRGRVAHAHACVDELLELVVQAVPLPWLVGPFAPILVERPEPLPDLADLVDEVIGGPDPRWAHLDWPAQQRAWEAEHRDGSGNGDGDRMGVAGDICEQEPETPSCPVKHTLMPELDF
Target sequence (Q8WTS1 whole entry, looked up): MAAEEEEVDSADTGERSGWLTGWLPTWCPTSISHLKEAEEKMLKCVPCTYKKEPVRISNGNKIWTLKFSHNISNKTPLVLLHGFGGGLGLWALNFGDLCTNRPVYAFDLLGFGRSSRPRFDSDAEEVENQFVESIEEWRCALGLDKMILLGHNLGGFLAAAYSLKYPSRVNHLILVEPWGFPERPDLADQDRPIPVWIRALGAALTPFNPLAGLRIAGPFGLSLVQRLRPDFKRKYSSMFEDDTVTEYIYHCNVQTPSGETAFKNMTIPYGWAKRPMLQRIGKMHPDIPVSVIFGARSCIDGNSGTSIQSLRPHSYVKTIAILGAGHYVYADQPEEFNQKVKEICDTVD
Peg3 prom inh – inhibitors of Peg3 promoter. inhibition, % at 20 µM. hit rate 1.7% among 360,000. AID 588405. HeLa PEG-Prom luciferase reporter, luminescence, overnight;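 active means inhibition of at least 50% at 20 µM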
Shn3 3UTR inh – reduces Shn3 3'UTR luciferase signal in osteoblasts; Clone20 osteoblast Shn3 3'UTR firefly luciferase, 24 h; inhibition, % at 12.5 µM; hit rate 0.52% among 360,000;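 active means mean inhibition of at least 75% with every replicate also reaching 75%; inconclusive means mean inhibition at least 75% but some replicate below; inactive means mean inhibition below 75%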
PAX8 reporter – PAX8 transcriptional activity inhibition; RMG-I TPO-luciferase reporter, SteadyGlo, 24 h; inhibition, % at 12.6 µM; hit rate 1.2% among 360,000; AID 652154;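 active means mean replicate inhibition at least 60% with every replicate also reaching 60%; inconclusive means only one of the two criteria is met; inactive means mean below 60% and not all replicates reaching 60%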;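 further: luciferase light reporting Pax8 driven TPO promoter activity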
TRPM1 prom inh – reduces MITF-dependent TRPM1 promoter luciferase signal | SK-MEL-5 TRPM1 promoter luciferase, 24 h | inhibition, % at 12.5 µM | hit rate 0.83% among 330,000;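 active means mean inhibition across replicates of 60% or more, whatever share of single replicates reaches that level; inconclusive means some that reach 60%, reason not given; inactive means mean inhibition across replicates below 60%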
EWS-Fli inh – inhibitors of EWS/Fli oncoprotein transcriptional activity. A673 NR0B1-luciferase reporter, viability-normalised. AID 651661. hit rate 0.67% among 350,000. inhibition, % at 12.6 µM;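 active means mean inhibition of at least 50% after viability correction, with every replicate also passing that limit; inconclusive means mean reaches 50% but only one of two replicates passes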;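 further: firefly luciferase signal divided by Alamar Blue viability fluorescence both relative to DMSO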
Each line names hits and unclear results; the compound was inactive in the other large screens; ! = a repeat was not active. Rows were chosen to be rich in hits. Some 3% of all compounds tested hit in one or more screens of this group.

CCN(Cc1ccccc1)C(=O)c1cc(-c2ccc(OC)c(OC)c2)nc2ccccc12	none
Cc1ccc(Cl)cc1N1CCN(C(=O)C2CCN(S(=O)(=O)c3c(C)nn(C)c3C)CC2)CC1	Peg3 prom inh 51 (no result: PAX8 reporter, EWS-Fli inh)
C[C@H](CO)N1C[C@H](C)[C@@H](CN(C)CC2CC2)Oc2ccc(NS(=O)(=O)c3cccs3)cc2CC1=O	none (no result: ABHD5 PLIN5 PPI, Peg3 prom inh, Shn3 3UTR inh, PAX8 reporter, TRPM1 prom inh)
O=C(N[C@H]1CC[C@@H](CCNS(=O)(=O)c2ccc(F)cc2)O[C@@H]1CO)c1cccc(F)c1	none (no result: ABHD5 PLIN5 PPI, Peg3 prom inh, Shn3 3UTR inh, PAX8 reporter, TRPM1 prom inh)
Cc1ccccc1C(c1ncccc1C)N(C)C(=O)C1CCN(CCOc2ccc(Cl)cc2Cl)CC1 (stereo not drawn)	Peg3 prom inh 100 (no result: TRPM1 prom inh)
C[C@H]1CN([C@@H](C)CO)C(=O)CCCn2nncc2CO[C@H]1CN(C)S(=O)(=O)c1cn(C)cn1	none (no result: ABHD5 PLIN5 PPI, Peg3 prom inh, Shn3 3UTR inh, TRPM1 prom inh)
O=S(=O)(N[C@@H]1CC[C@H](CCn2cc(C3CC3)nn2)O[C@H]1CO)c1ccc(F)cc1	none (no result: ABHD5 PLIN5 PPI, Peg3 prom inh, Shn3 3UTR inh, TRPM1 prom inh)
C[C@H](CO)N1C[C@H](C)[C@@H](CN(C)Cc2ccccc2)Oc2ccc(NS(=O)(=O)c3ccccc3)cc2CC1=O	none (no result: ABHD5 PLIN5 PPI, Peg3 prom inh, Shn3 3UTR inh, TRPM1 prom inh)
O=C(CCl)N1N=C(c2cccs2)CC1c1ccco1 (stereo not drawn)	EWS-Fli inh 70.7
Cc1ccc(S(=O)(=O)Nc2cccc3c2O[C@H](CN(C)Cc2ccc(C(F)(F)F)cc2)[C@@H](C)CN([C@H](C)CO)C3=O)cc1	none (no result: ABHD5 PLIN5 PPI, Peg3 prom inh, Shn3 3UTR inh, PAX8 reporter, TRPM1 prom inh)
C/C(=N\NC(=O)C(c1ccccc1)c1ccccc1)c1ccccn1	Peg3 prom inh 97, Shn3 3UTR inh 88, PAX8 reporter 77 (no result: TRPM1 prom inh, EWS-Fli inh)
CN(C)S(=O)(=O)c1cccc(NC(=O)COc2ccc(C(=O)c3ccccc3)cc2)c1	none
COc1cc(OC)c(C#N)c(S(=O)(=O)Cc2ccccc2)c1	none (no result: PAX8 reporter, EWS-Fli inh)
COc1ccc(-c2oc3ncnc(NCCCN(C)C)c3c2-c2ccc(OC)cc2)cc1	Peg3 prom inh 104
C[C@@H]1CCCCO[C@H](CN(C)CC2CCCCC2)[C@H](C)CN([C@@H](C)CO)C(=O)c2cc(NC(=O)Nc3ccc(F)cc3)ccc2O1	EWS-Fli inh 58 (no result: ABHD5 PLIN5 PPI, Peg3 prom inh, Shn3 3UTR inh, TRPM1 prom inh)
COC(=O)Cc1[nH]n(-c2ccccc2)c(=O)c1C(C)=Nc1ccccc1	none
O=C(CSc1ccc(-c2ccco2)nn1)NCc1ccccc1	PAX8 reporter 63
CC(C)NC(=O)N(C)C[C@@H]1OCCCC[C@@H](C)Oc2ccc(NC(=O)C3CCCCC3)cc2C(=O)N([C@H](C)CO)C[C@H]1C	none (no result: ABHD5 PLIN5 PPI, Peg3 prom inh, Shn3 3UTR inh, TRPM1 prom inh, EWS-Fli inh)
COCC(=O)Nc1ccc2c(c1)OC[C@@H](C)N(Cc1ccccc1)C[C@@H](C)[C@H](OC)CN(C)C2=O	none (no result: ABHD5 PLIN5 PPI, Peg3 prom inh, Shn3 3UTR inh, TRPM1 prom inh, EWS-Fli inh)
C[C@@H]1CN([C@@H](C)CO)C(=O)Cc2cc(NC(=O)Nc3ccccc3)ccc2O[C@H]1CN(C)Cc1ccc(Oc2ccccc2)cc1	PAX8 reporter 82 (no result: ABHD5 PLIN5 PPI, Peg3 prom inh, Shn3 3UTR inh, TRPM1 prom inh)
CO[C@@H]1CN(C)C(=O)c2ccc(NC(=O)c3ccccc3)cc2OC[C@@H](C)N(C(C)=O)C[C@H]1C	none (no result: ABHD5 PLIN5 PPI, Peg3 prom inh, Shn3 3UTR inh, PAX8 reporter, TRPM1 prom inh)
O=C(C1CCN(S(=O)(=O)c2cccnc2)CC1)N1CCN(c2ccc(Cl)cc2)CC1	PAX8 reporter 67
CC(Nc1c([N+](=O)[O-])c(=O)oc2ccccc12)C(Cl)c1ccccc1 (stereo not drawn)	Peg3 prom inh 50.5 (no result: PAX8 reporter, EWS-Fli inh)
Cc1c(C(=O)Nc2ccccc2)cnn1-c1ccccc1	none
Cc1nn(-c2ccccc2Cl)c(Cl)c1/C=N/Nc1cccc(C(=O)O)c1	TRPM1 prom inh 69 (no result: EWS-Fli inh)
C[C@H]1CN([C@@H](C)CO)C(=O)Cc2cc(NC(=O)Nc3ccccc3)ccc2O[C@H]1CN(C)Cc1ccc(Oc2ccccc2)cc1	none (no result: ABHD5 PLIN5 PPI, Peg3 prom inh, Shn3 3UTR inh, TRPM1 prom inh)
COc1cccc(CNC(=O)C[C@H]2CC[C@@H](NC(=O)C3CCC3)[C@H](CO)O2)c1	none (no result: ABHD5 PLIN5 PPI, Peg3 prom inh, Shn3 3UTR inh, TRPM1 prom inh)
N#CC1=C(N)N2C(=C(C#N)C1c1cccc(Br)c1)Nc1ccccc12 (stereo not drawn)	Shn3 3UTR inh 88
COCCN(C(=O)COC(=O)/C=C/c1ccc2ccccc2n1)c1c(N)n(Cc2ccccc2)c(=O)[nH]c1=O	PAX8 reporter 63.6 (no result: EWS-Fli inh)
Cn1nnnc1Sc1ncnc2scc(-c3cccc(Br)c3)c12	Peg3 prom inh 94, PAX8 reporter 91, TRPM1 prom inh 84, EWS-Fli inh inconclusive
CCOCCCNC(=O)c1cc2c(=O)n3cccc(C)c3nc2n1C	EWS-Fli inh 52.2
CN(C(=O)COC(=O)/C=C/c1ccc2ccccc2n1)c1c(N)n(Cc2ccccc2)c(=O)[nH]c1=O	PAX8 reporter 86.1
Cc1ccc(-n2nc3c(N4CCC(C(=O)N5CCC(C(N)=O)CC5)CC4)nnc(C)c3c2C)cc1	none (no result: EWS-Fli inh)
COc1ccc(NC(=O)Nc2ccc3c(c2)OC[C@H](C)NC[C@H](C)[C@@H](OC)CN(C)C3=O)cc1	none (no result: ABHD5 PLIN5 PPI, Peg3 prom inh, Shn3 3UTR inh, PAX8 reporter, TRPM1 prom inh)
COc1ccc(N2CC(C(=O)N/N=C/c3c[nH]c4ccccc34)CC2=O)cc1 (stereo not drawn)	none
CCOC1=C2[C@H](c3ccccc3Cl)N(S(=O)(=O)c3ccc(C)cc3)C[C@H]2C(C#N)(C#N)C(C#N)(C#N)C1	none (no result: TRPM1 prom inh)
N#CC1=C(N)N2C(=C(C#N)C13CCN(Cc1ccccc1)CC3)Nc1ccccc12	none (no result: PAX8 reporter, EWS-Fli inh)
Cc1ccc(Cl)cc1NC(=S)N/N=C/c1cccc2ccccc12	EWS-Fli inh 53.1
COc1ccc(CNC(=O)C(=O)NCCC2CCCCN2S(=O)(=O)c2ccccc2)cc1 (stereo not drawn)	none
COc1ccc(S(=O)(=O)N(C)C[C@H]2Oc3cc(C4=CCCC4)ccc3S(=O)(=O)N([C@@H](C)CO)C[C@H]2C)cc1	none (no result: ABHD5 PLIN5 PPI, Peg3 prom inh, Shn3 3UTR inh, PAX8 reporter, TRPM1 prom inh)
c1ccc2c(c1)oc1c(Nc3ccc(CN4CCOCC4)cc3)ncnc12	Peg3 prom inh 78.8 (no result: PAX8 reporter, EWS-Fli inh)
N#Cc1cccc(-c2ccc3c(c2)[C@@H]2[C@@H](CCN2C(=O)C2CCCCC2)[C@@H](CO)N3)c1	PAX8 reporter 75 (no result: ABHD5 PLIN5 PPI, Peg3 prom inh, Shn3 3UTR inh, TRPM1 prom inh)
COc1cccc(C#Cc2cnc3c(c2)C(=O)N([C@@H](C)CO)C[C@H](C)[C@H](CN(C)C(C)=O)O3)c1	none (no result: ABHD5 PLIN5 PPI, Peg3 prom inh, Shn3 3UTR inh, PAX8 reporter, TRPM1 prom inh)

Assay outcomes: PubChem, several laboratories
